Results filed as inconclusive are left out. Activity calls are given as the source filed them. Unless noted, calls come from the whole dose curve; as a rule, active = well fitted curve in the direction sought with a large enough effect; inconclusive = small, poorly fitted or top-dose-only effect, or another doubt; inactive = no such curve, though single readings can be large; an effect the other way counts as inactive or inconclusive.
Key:
[1] = NCATS anti-infectives library activity on HEK293 viability as a counter-qHTS vs the C. elegans viability qHTS (AID 1745854); note: % is set by controls: 0 for no effect and ±100 for the full control effect
How it was run: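 Cytotoxicity counter-screen to a worm viability qHTS: CellTiter-Glo luminescence read 10 min after reagent addition. Compounds (final up to 41.7 uM, a 1:5 dilution series) incubated 24 hr at 37C with 1,500 HEK293 cells per well; digitonin control.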

[2] = molecular target: Glutathione peroxidase 1 (Homo sapiens) (UniProt P07203); test: Primary qHTS Assay for Inhibitors of Recombinant Selenoprotein Glutathione Peroxidase 1 (GPX1) (AID 1845191); note: % is set by controls: 0 for no effect and ±100 for the full control effect; nearly all actives have a fitted effect of over 65% in size
Sequence of Glutathione peroxidase 1 (Homo sapiens) (P07203 whole entry, looked up): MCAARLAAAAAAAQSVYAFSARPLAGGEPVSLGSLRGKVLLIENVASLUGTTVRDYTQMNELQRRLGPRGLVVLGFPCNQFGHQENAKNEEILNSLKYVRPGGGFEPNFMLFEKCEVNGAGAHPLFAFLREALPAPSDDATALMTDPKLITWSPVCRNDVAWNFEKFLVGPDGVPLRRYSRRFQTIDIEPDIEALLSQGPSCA
How it was run: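 GPX1 10 nM, GR 100 nM, GSH 1 mM, NADPH 0.5 mM, CHP 0.5 mM (final). 30-min cpd preincubation, RT. Ex340/Em450 read t=0, t=15 min.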

[3] = Viability counterscreen for antagonist of constitutive androstane receptor (CAR) against the NCATS DSHEA and TCM libraries (AID 1794837);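 note: compound exposure lasted 24 h before viability reading; 0% is about no effect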
How it was run: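 Cells: HepG2 line carrying CYP2B6 reporter and hCAR, seeded and attached 5 h. Then pin-transferred test substances plus agonist CITCO at 48 uM final; 24 h incubation; fluorogenic viability reagent, 1 h.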

[4] = molecular target: Nuclear receptor subfamily 1 group I member 3 (Homo sapiens) (UniProt Q14994); test: Primary qHTS for agonist of constitutive androstane receptor (CAR) against the NCATS DSHEA and TCM libraries (AID 1794839);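 note: HepG2 cells expressing human CAR with a CYP2B6 reporter plus PK11195 antagonist; 0% is about no effect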
Sequence of Nuclear receptor subfamily 1 group I member 3 (Homo sapiens) (Q14994 whole entry, looked up): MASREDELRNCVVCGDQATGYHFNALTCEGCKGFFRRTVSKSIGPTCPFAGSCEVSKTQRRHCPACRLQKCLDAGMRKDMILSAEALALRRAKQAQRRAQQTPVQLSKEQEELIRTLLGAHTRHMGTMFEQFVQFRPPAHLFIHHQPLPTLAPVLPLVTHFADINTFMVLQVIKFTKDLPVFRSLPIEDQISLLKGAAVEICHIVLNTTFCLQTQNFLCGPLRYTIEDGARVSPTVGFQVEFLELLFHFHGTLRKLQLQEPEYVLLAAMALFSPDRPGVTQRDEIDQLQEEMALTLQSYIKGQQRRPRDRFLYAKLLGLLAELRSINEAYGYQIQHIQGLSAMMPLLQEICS
How it was run: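 qHTS, agonist mode: HepG2-CYP2B6-hCAR, 2,500 cells/well, 5 h attach; cpds + PK11195 0.75 µM final; 24 h, 37 °C, 5% CO2. Readouts: CellTiter-Fluor (405/540 nm), then ONE-Glo luminescence.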

[5] = HepG2 viability counterscreen (readout 2: ATP content) against the NCATS DSHEA and TCM libraries (AID 1794840); note: 0% is about no effect
How it was run: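 Same wells read twice: first fluorescence from cleaved GF-AFC substrate (25 uM final, 30 min, 37C) for live-cell protease, then CellTiter-Glo luminescence after 30 min at room temperature for ATP. HepG2 cells were exposed ~24 h to substances.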

[6] = molecular target: Cytochrome P450 3A4 (Homo sapiens) (UniProt P08684); test: qHTS for inhibitors of CYP3A4 against the NCATS DSHEA and TCM libraries (AID 1919971);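 note: % is set by controls: 0 for no effect and ±100 for the full control effect; inhibition lowers luminescence from luciferin made by CYP3A4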
Sequence of Cytochrome P450 3A4 (Homo sapiens) (P08684 whole entry, looked up, canonical isoform): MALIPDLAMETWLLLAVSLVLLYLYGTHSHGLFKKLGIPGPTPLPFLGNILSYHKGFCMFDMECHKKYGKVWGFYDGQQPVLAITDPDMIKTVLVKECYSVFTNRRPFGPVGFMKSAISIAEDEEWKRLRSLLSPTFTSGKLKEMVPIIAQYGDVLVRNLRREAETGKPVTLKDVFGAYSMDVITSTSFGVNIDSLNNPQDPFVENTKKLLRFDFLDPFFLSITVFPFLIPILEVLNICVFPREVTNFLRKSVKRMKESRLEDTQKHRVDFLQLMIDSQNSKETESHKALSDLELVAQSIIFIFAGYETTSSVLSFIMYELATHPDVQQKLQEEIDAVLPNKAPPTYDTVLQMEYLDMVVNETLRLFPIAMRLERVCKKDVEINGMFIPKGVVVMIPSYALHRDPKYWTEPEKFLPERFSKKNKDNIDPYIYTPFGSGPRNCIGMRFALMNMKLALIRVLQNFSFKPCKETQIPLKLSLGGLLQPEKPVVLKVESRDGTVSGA
How it was run: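 Each CYP isoform and its pro-luciferin substrate, at isoform-specific final concentrations, were preincubated 15 min at RT with substances. NADPH regeneration solution (1x) started a 30-45 min reaction, and P450-Glo luminescence was read.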

[7] = molecular target: Cytochrome P450 2D6 (Homo sapiens) (UniProt P10635); test: qHTS for inhibitors of CYP2D6 against the NCATS DSHEA and TCM libraries (AID 1919972); note: % is set by controls: 0 for no effect and ±100 for the full control effect
Sequence of Cytochrome P450 2D6 (Homo sapiens) (P10635 whole entry, looked up): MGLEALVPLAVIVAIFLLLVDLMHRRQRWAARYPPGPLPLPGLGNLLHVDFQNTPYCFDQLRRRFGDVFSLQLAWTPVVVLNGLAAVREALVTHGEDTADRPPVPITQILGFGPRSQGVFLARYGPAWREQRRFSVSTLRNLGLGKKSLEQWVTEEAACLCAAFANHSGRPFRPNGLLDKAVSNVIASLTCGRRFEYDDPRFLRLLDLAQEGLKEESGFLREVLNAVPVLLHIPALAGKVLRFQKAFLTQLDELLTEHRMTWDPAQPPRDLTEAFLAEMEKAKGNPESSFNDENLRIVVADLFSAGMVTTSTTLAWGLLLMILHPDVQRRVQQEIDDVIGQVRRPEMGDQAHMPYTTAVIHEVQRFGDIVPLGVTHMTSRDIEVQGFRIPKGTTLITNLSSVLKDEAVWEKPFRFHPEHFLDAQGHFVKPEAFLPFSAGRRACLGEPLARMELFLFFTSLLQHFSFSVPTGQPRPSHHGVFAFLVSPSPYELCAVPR
How it was run: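 CYP2D6 enzyme with pro-luciferin substrate in manufacturer buffer (typically 100 mM KPO4), preincubated 15 min RT with substances (most at 19.5 nM upward); NADPH regeneration system (1x) started 30–45 min RT reaction; P450-Glo luminescence read after 30 min; quinidine as intraplate control.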

[8] = KB-3-1 P-gp reporter qHTS against the NCATS DSHEA and TCM libraries (AID 1919975); note: 0% is about no effect
How it was run: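 KB-3-1 parental line, 1536-well qHTS: cells seeded, ~4 h attachment, pintool compound addition, ~72 h at 37C, then CellTiter-Glo, 30 min RT, luminescence. Concentration-response format.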

[9] = molecular target: Cytochrome P450 1A2 (Homo sapiens) (UniProt P05177); test: qHTS for inhibitors of CYPIA2 against the NCATS DSHEA and TCM libraries (AID 1919976); note: series mostly up to about 37 µM; % is set by controls: 0 for no effect and ±100 for the full control effect
Sequence of Cytochrome P450 1A2 (Homo sapiens) (P05177 whole entry, looked up): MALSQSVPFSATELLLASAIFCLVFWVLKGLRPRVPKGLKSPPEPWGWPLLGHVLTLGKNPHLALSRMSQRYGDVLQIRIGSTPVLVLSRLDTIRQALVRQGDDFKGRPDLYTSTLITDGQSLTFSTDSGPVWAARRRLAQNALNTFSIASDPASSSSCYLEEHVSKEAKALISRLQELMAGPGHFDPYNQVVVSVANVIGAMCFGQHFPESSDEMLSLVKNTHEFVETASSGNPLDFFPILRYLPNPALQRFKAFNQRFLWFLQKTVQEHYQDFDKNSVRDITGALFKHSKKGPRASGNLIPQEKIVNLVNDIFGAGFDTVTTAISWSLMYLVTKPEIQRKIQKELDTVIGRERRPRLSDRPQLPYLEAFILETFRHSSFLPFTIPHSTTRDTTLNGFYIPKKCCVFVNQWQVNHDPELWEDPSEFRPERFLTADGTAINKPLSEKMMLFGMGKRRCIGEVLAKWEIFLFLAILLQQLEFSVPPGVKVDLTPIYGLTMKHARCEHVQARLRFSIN
How it was run: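 Reaction started with 1x NADPH regeneration solution and run 30-45 min, room temperature, protected from light, after compounds sat 15 min with CYP1A2 and pro-luciferin substrate. P450-Glo detection gave luminescence; furafylline served as control.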

[10] = qHTS Counterscreen for compound interference against the NCATS DSHEA and TCM libraries (AID 1919978); settings: firefly luciferase detection reagent interference, luminescence;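 note: compounds preincubated with 1 µM D-luciferin or buffer before detection reagent; % of control where 0% means no effect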
How it was run: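 Compounds, titrated from 19.5 nM to 39.8 uM final, were pinned onto 1 uM D-luciferin or plain 100 mM potassium phosphate. After 15 min at room temperature, luciferin detection reagent was added for 30 min before the luminescence read.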

[11] = Dual reporter qHTS for agonist of Pregnane X Receptor (hPXR) against the NCATS DSHEA and TCM libraries: Fluorescence readout (AID 1920058); note: 0% is about no effect
How it was run: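 Viability readout (CellTiter-Fluor, 405/540 nm, 1 h) from agonist-mode PXR dual reporter in hPXR-Luc HepG2 cells. Substances ~24 h, 37 °C, 5% CO2; rifampicin reference, tetraoctyl ammonium bromide cytotoxic control.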

[12] = molecular target: Nuclear receptor subfamily 1 group I member 2 (Homo sapiens) (UniProt O75469); test: Dual reporter qHTS for agonist of Pregnane X Receptor (hPXR) against the NCATS DSHEA and TCM libraries: Luminescence readout (AID 1920059); note: 0% is about no effect
Sequence of Nuclear receptor subfamily 1 group I member 2 (Homo sapiens) (O75469 whole entry, looked up): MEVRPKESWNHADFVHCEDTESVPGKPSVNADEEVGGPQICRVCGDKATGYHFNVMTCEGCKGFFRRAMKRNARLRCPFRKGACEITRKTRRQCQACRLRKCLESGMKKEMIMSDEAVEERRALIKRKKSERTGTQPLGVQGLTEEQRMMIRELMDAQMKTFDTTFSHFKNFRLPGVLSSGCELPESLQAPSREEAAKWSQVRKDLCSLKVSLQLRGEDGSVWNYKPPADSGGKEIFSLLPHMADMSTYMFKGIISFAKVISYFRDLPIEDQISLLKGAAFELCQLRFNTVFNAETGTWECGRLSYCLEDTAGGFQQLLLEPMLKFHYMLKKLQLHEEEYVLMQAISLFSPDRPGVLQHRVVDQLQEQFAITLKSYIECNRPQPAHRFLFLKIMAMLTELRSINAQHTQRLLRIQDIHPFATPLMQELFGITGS
How it was run: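 hPXR-LucHepG2 cells in phenol red-free DMEM with 5% charcoal-stripped FBS, 2000 cells/well, attached 5 h, then exposed 24 h at 37C to compounds; rifampicin as positive agonist control (2.8 nM–92 uM). Luciferase luminescence read.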

[13] = molecular target: Nuclear receptor subfamily 1 group I member 2 (Homo sapiens) (UniProt O75469); test: Dual reporter qHTS for antagonist of Pregnane X Receptor (hPXR) against the NCATS DSHEA and TCM libraries: Luminescence Readout (AID 1920060);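 note: HepG2 cells carrying hPXR luciferase reporter stimulated with rifampicin at 2 µM; 0% is about no effect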
How it was run: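 hPXR-Luc HepG2 cells exposed 24 h at 37 C to compounds with 2 uM rifampicin in antagonist mode; luciferase luminescence measured by ONE-Glo, with CellTiter-Fluor viability read beforehand.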

[14] = NCATS anti-infectives library activity on the primary C. elegans qHTS viability assay (AID 1745855; calls by dose curve)
How it was run: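 GFP read-out by 488 nm laser cytometry at day 0, 3 and 7, gated on object perimeter, area and peak intensity, scored viability of PE254-GFP-FLuc worms exposed to compound in S medium with bacterial capsules at 21 °C.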

COC(=O)N[C@H](C(=O)N1CCC[C@H]1C(=O)Nc1ccc([C@@H]2CC[C@@H](c3ccc(NC(=O)[C@@H]4CCCN4C(=O)[C@@H](NC(=O)OC)C(C)C)cc3)N2c2ccc(C(C)(C)C)cc2)cc1)C(C)C
inactive: Potency [1] | Potency [2]

CC(C)=CCC[C@](C)(OC1OC(COC2OCC(O)C(O)C2O)C(O)C(O)C1O)[C@H]1CC[C@]2(C)[C@@H]1[C@H](O)C[C@@H]1[C@@]3(C)CC[C@H](OC4OC(CO)C(O)C(O)C4OC4OC(CO)C(O)C(O)C4O)C(C)(C)[C@@H]3CC[C@]12C (stereo partly specified)
inactive: Potency [1] | outcome [3] | Potency [4] | outcome [5] | Potency [2] | Potency [6] | Potency [7] | outcome [8] | Potency [9] | max response [10] 4.44% | outcome [11] | Potency [12] | outcome [13]

C[C@H]1O[C@@H](O[C@H]2CC[C@@]3(C)C(CC[C@]4(C)[C@@H]3C=CC3=C5CC(C)(C)CC[C@]5(CO)[C@H](O)C[C@@]34C)[C@]2(C)CO)[C@H](O)[C@@H](O[C@@H]2O[C@H](CO)[C@@H](O)[C@H](O)[C@@H]2O)[C@H]1O (stereo partly specified)
inactive: Potency [1] | Potency [14]

CCCCCCCCCCCCCCCc1cccc(O)c1C(=O)O
inactive: Potency [1] | Potency [14]

CCCC[C@H](NC(=O)[C@@H]1[C@@H]2[C@H](CN1C(=O)[C@@H](NC(=O)NC1(CS(=O)(=O)C(C)(C)C)CCCCC1)C(C)(C)C)C2(C)C)C(=O)C(=O)NC1CC1
inactive: Potency [1] | Potency [14]

Reference: PubChem BioAssay (NCATS)
